From PubChem BioAssay (EPA / NIEHS)
Inconclusive results are not listed. Calls of active or inactive are those of the source. Rule for the calls, unless noted: active = hit-call score of the fitted dose curve at least 0.9, where 1 is the maximum; inconclusive = response in the unintended direction; inactive = score below 0.9.

Key:
[1] = Tanguay_ZF_120hpf_TRUN_legacy: (Legacy) Oregon State University Tanguay Lab 120 Hour Post-fertilization zebrafish Assay for Truncated Body (AID 2283655)
In short: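 Single dechorionated zebrafish embryos received test chemical from 6 hpf in 0.64% DMSO, kept at 28C. At 120 hpf, brightfield inspection noted any truncated body.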

[2] = Tanguay_ZF_120hpf_NC_legacy: (Legacy) Oregon State University Tanguay Lab 120 Hour Post-fertilization zebrafish Assay for Notochord and Tail Malformation (AID 2283656)
In short: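 Dechorionated Tropical 5D wild-type zebrafish embryos, one per well from 6 hpf, statically exposed to 120 hpf at 28C in 0.64% DMSO final. Notochord distortion scored present/absent by brightfield; dead embryos excluded.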

[3] = tested on: Thyroperoxidase (TPO), gene 54314; experiment: CCTE_Simmons_AUR_rTPO: CCTE's Amplex UltraRed Assay for Thyroperoxidase (TPO) Inhibition, Simmons Lab (AID 2283662);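 for AC50: potency for loss of signal meaning inhibition of peroxidase activity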
In short: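 Cell-free peroxidase activity assay using rat thyroid gland microsomes with excess H2O2 (300 uM) and 25 uM Amplex UltraRed. Compounds tested from 5 nM to 87.5 uM; fluorescence measured after 30 min at 37C, analysed relative to DMSO baseline.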

[4] = Tanguay_ZF_120hpf_TR_legacy: (Legacy) Oregon State University Tanguay Lab 120 Hour Post-fertilization zebrafish Assay for Touch Response (AID 2283667)
In short: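 Tropical 5D wild-type zebrafish embryos were exposed statically in sealed, foil-covered plates at 28C until 120 hpf, with 0.64% (vol/vol) final DMSO. Touch response was scored as present or absent; embryos that died were not scored.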

[5] = Tanguay_ZF_120hpf_ActivityScore_legacy: (Legacy) Oregon State University Tanguay Lab 120 Hour Post-fertilization zebrafish Assay Score for Activity (AID 2283742)
In short: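 Tropical 5D wild-type zebrafish embryos, dechorionated with pronase at 4 hpf, were exposed singly from 6 hpf to 120 hpf statically at 28C in 0.64% DMSO. Malformations and mortality were scored as binary by brightfield, with the activity score combining 18 morphology components.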

[6] = CCTE_Simmons_CellTiterGLO_HEK293T: Viability Assessment in CCTE's Assays for Thyroperoxidase (TPO) Inhibition, Simmons Lab (AID 2283665);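 for AC50: cells exposed to compound for 24 h before readout; actives reduce ATP signal below DMSO vehicle meaning cytotoxicity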
In short: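 HEK293T, 10 000 cells/well, DMEM + 1% FBS; 8-pt titration 5 nM–87.5 uM [final], 0.5% DMSO; 24 hr, 37C, 5% CO2; CellTiter-Glo luminescence; n=3 biological replicates.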

[7] = CCTE_Padilla_ZF_144hpf_TERATOSCORE: (Legacy) CCTE's 144 Hour Post-fertilization zebrafish Assay Teratoscore, Padilla Lab (AID 2283679; active = hit-call score of the fitted dose curve at least 0.9, where 1 is the maximum; inactive = score below 0.9;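 for AC50: zebrafish embryos with chorions exposed by immersion from 6-8 hpf to 5 dpf with daily renewal; teratogenicity score from eye scoring of death hatching and malformations at 144 hpf; higher score means more developmental defects relative to DMSO baseline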)
In short: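 Larvae scored by eye at 144 hpf for death, hatching and malformations after a day in clean Hanks'. Before that, daily-renewed exposure at 80 uM (0.4% DMSO, 26C) from roughly 6-8 hpf through 5 dpf, 4 embryos per chemical.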

[8] = CEETOX_H295R_MTT_cell_viability: Viability Assessment in the CeeTox HT-H295R MTT Assay (AID 2283718; active = hit-call score of the fitted dose curve at least 0.9, where 1 is the maximum; inactive = score below 0.9)
In short: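 H295R cells prestimulated 48 h with 10 uM forskolin, then exposed 48 h to test chemical (0.1% DMSO final). Viability by MTT (0.5 mg/ml, 4 h, 37 C), absorbance 570/650 nm; percent change versus DMSO, bidirectional fit.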

[9] = read-out: solute carrier (SLC10A1), SLC10A1 (gene 6554); experiment: LTEA_HepaRG_SLC10A1: Life Technologies and Expression Analysis (LTEA) Assay for solute carrier (SLC10A1) using HepaRG (AID 2283657; active = hit-call score of the fitted dose curve at least 0.9, where 1 is the maximum; inactive = score below 0.9); settings: mRNA level, 48 h; actives raise or lower the signal
In short: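 Differentiated HepaRG cells were plated 48 h, then exposed in serum-free induction medium for 48 h to 8 concentrations (top 100 uM, half-log steps, 0.5% DMSO). SLC10A1 mRNA was quantified by qRT-PCR normalized to ACTB, GAPDH, POLR2A; bidirectional fit versus DMSO.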

[10] = read-out: matrix metalloproteinase-1 (MMP1), MMP1 (gene 4312); experiment: LTEA_HepaRG_MMP1: Life Technologies and Expression Analysis (LTEA) Assay for matrix metalloproteinase-1 (MMP1) using HepaRG (AID 2283658; active = hit-call score of the fitted dose curve at least 0.9, where 1 is the maximum; inactive = score below 0.9); settings: mRNA level, 48 h; actives raise or lower the signal
In short: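 In this screen, human liver HepaRG cultures receive each chemical in duplicate for 48 h (top 100 uM, 0.5% DMSO). MMP1 expression is then quantified by TaqMan qRT-PCR with ACTB/GAPDH/POLR2A normalization.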

[11] = read-out: Cytochrome P450 (CYP24A1_1), CYP24A1 (gene 1591); experiment: LTEA_HepaRG_CYP24A1_1: Life Technologies and Expression Analysis (LTEA) Assay for Cytochrome P450 (CYP24A1_1) using HepaRG (AID 2283671; active = hit-call score of the fitted dose curve at least 0.9, where 1 is the maximum; inactive = score below 0.9); settings: mRNA level, 48 h; actives raise or lower the signal
In short: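 HepaRG, 48 h exposure, 8-pt half-log series from 100 uM in 0.5% DMSO, duplicates. Readout: TaqMan qRT-PCR of CYP24A1 mRNA, housekeeping-normalized (ACTB/GAPDH/POLR2A). Bidirectional curve fit vs DMSO baseline.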

[12] = STM_H9_OrnithineISnorm_perc: Stemina devTOX quickPredict H9 human embryonic stem cell (hESC)-based Assay for Ornithine (ORN) Metabolite Biomarker, Normalized (AID 2283712; active = hit-call score of the fitted dose curve at least 0.9, where 1 is the maximum; inactive = score below 0.9;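 note: ornithine released into spent medium during last day measured by mass spectrometry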)
In short: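 H9 human embryonic stem cells kept pluripotent receive test chemical over 72 h, refreshed daily by media exchange. Media from the closing 24 h is deproteinized and analysed by UPLC-HRMS on an amide column; ornithine signal is scaled to labelled standard and vehicle.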

[13] = STM_H9_CystineISnorm_perc: Stemina devTOX quickPredict H9 human embryonic stem cell (hESC)-based Assay for Cystine (CYSS) Metabolite Biomarker, Normalized (AID 2283713; active = hit-call score of the fitted dose curve at least 0.9, where 1 is the maximum; inactive = score below 0.9)
In short: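 H9 hESC, pluripotent; compound 72h, re-dosed q24h with medium change. Last-24h medium → 40% acetonitrile deproteinization → UPLC-HRMS. CYSS area / C13-CYSS standard, then % of 0.1% DMSO median.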

[14] = STM_H9_OrnCyssISnorm_ratio: Stemina devTOX quickPredict H9 human embryonic stem cell (hESC)-based Assay for Ornithine (ORN):Cystine (CYSS) Ratio (AID 2283714)
In short: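 Undifferentiated H9 hESCs were exposed to compound for 72h with media and chemical replaced every 24h. Final 24-h conditioned media were deproteinized and analysed by UPLC-HRMS. ORN and CYSS peak areas were normalized to C13 internal standards and the ratio taken versus 0.1% DMSO.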

[15] = tested on: Thyroperoxidase (TPO), gene 445522; experiment: CCTE_Simmons_GUA_TPO: CCTE's Guaiacol Assay for Thyroperoxidase (TPO) Inhibition, Simmons Lab (AID 2283750)
In short: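 Porcine thyroid microsomes (25 ug) in 200mM potassium phosphate, preincubated 30 s at 37C with compound (8 concentrations, 5 nM–87.5 uM) and 35mM guaiacol; 1mM H2O2 starts reaction. Absorbance change at 450nm over first 80 s; loss of signal versus DMSO, three replicates.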

[16] = ArunA_CellTiter_hNC: Viability Assessment in the ArunA Biomedical's Oris Neural Crest (hNC) Cell Migration Assay (AID 2283752)
In short: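 Cell titer was measured with the CellTiter Aqueous One reagent after 72 h of chemical dosing. Cells were H9-derived embryonic neural crest stem cells seeded on Matrigel, 60,000 per well, and given 16 h at 37C beforehand.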

[17] = ArunA_CellTiter_hNP: Viability Assessment in the ArunA Biomedical's Oris Neural Crest (hNC) Cell Migration Assay (AID 2283753)
In short: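 H9-derived hNP1 neuroprogenitors, 60,000/well on Matrigel, cultured 16 h, then 72 h chemical exposure in test medium. Cell titer via CellTiter Aqueous One; positive-direction fit vs DMSO.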

[18] = ArunA_Migration_hNP: ArunA Biomedical's Oris Neuroprogenitor (hNP) Cell Migration Assay (AID 2283754)
In short: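 Human H9-derived hNP1 neuroprogenitors on Matrigel with LIF/bFGF, plated around seeding stoppers for 16 h at 37C; stoppers removed at start of 72 h chemical exposure. Calcein-AM staining, fluorescence 494/517 nm in detection zone; loss-of-signal vs DMSO; cytochalasin D control.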

[19] = ArunA_Migration_hNC: ArunA Biomedical's Oris Neural Crest (hNC) Cell Migration Assay (AID 2283755)
In short: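 Human H9-derived neural crest stem cells, 60,000/well on Matrigel, 16 h at 37C, then 72 h chemical exposure after seeding-stopper removal. Migration into detection zone read as calcein-AM fluorescence (ex494/em517), relative to DMSO.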

[20] = ArunA_NOG_NucleusCount: ArunA Biomedical's Neurite Outgrowth (NOG) Assay for Nucleus Count (AID 2283756)
In short: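 Human H9-derived differentiated neurons were exposed for 48 h right after seeding. Hoechst-stained nuclei gated by size and intensity were counted by automated high-content imaging as viable neurons. Loss of signal vs DMSO.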

Measured: AC50

CNC(=O)[C@H]1O[C@@H](n2cnc3c(NCc4cc(Cl)ccc4OCc4cc(C)no4)ncnc32)[C@H](O)[C@@H]1N
inactive: [1] | [2] | [3] | [4] | [5]

COc1cc(S(=O)(=O)O)c(C)cc1N=Nc1c(O)ccc2cc(S(=O)(=O)O)ccc12
active: [3] 23.3 µM | [6] 13.4 µM
inactive: [1] | [2] | [5]

Cc1ccccc1Cl
inactive: [1] | [2] | [4] | [5]

Cc1nc(C)nc(N2C[C@@H](C)N(c3ccnc([C@@H](C)O)n3)[C@@H](C)C2)n1
active: [7] 30.3 µM
inactive: [1] | [2] | [4] | [8] | [5]

NCC1(Cc2noc(=O)[nH]2)CCCCC1
inactive: [1] | [2] | [5]

CN1CCCC1=O
inactive: [1] | [2] | [9] | [10] | [6] | [11] | [5]

CCOc1ccc2c(c1)C(C)=CC(C)(C)N2
active: [3] 1.48 µM | [6] 48.8 µM | [7] 57.7 µM | [15] 130 µM
inactive: [1] | [2] | [12] | [13] | [14] | [8] | [5]

CC1(C)NC(=O)NC1=O
inactive: [1] | [2] | [7] | [5]

COc1ccc2c(c1)c(CC(=O)O)c(C)n2C(=O)c1ccc(Cl)cc1
active: [7] 61.7 µM | [12] 82.5 µM | [14] 84.8 µM
inactive: [1] | [2] | [13] | [8]

C1CCC(SSC2CCCCC2)CC1
inactive: [1] | [2] | [9] | [10] | [11] | [7] | [5]

Nc1ccccc1N
inactive: [2] | [6] | [13] | [8] | [5]
active: [1] 10.9 µM | [3] 4.15 µM | [7] 89.9 µM | [12] 7.65 µM | [14] 8.66 µM

CCCCC(CC)COC(=O)CC(C(=O)OCC(CC)CCCC)S(=O)(=O)O (stereo not given)
active: [3] 43.8 µM | [6] 15.8 µM | [17] 7.54 µM | [18] 77.9 µM | [19] 28.7 µM
inactive: [1] | [2] | [12] | [13] | [14] | [5] | [16] | [20]

CCCCCCCCCCCCCCCC
inactive: [1] | [2] | [5]
